Measurements published in PubChem BioAssay (NCATS).
Results filed as inconclusive are left out. A call without a number means that no potency is given here. Active and inactive are the calls of the source. Calls come from the whole dose curve; as a rule, active = well fitted cell-killing curve with a large enough effect; inconclusive = small, poorly fitted or top-dose-only effect; inactive = flat fitted curve, though single readings scatter.
Potency is the fitted concentration of half-maximal effect.

Assay: Quantitative highthroughput screen to assess conditional lethalithy of NOMO1 cells grown in RPMI1640 with untreated serum (RPMI+s) (AID 1963876); note: nearly all actives have a fitted effect of over 35% in size
Details: NOMO1 AML cells in RPMI+serum, CellTiter-Glo viability, 48 h; series mostly up to 45.8 µM
Text: Assay Provider: Jason Cantor Ph.D.
Department of Biochemistry
University of Wisconsin-Madison, Madison, WI, USA
Chemical screening studies have identified drug sensitivities across hundreds of cancer cell lines but most putative therapeutics fail to translate. Discovery and development of drug candidates in models that more accurately reflect nutrient levels in human blood is a major challenge. Here we performed high-throughput screens in conventional versus Human Plasma-Like Medium (HPLM) to identify compounds that were "missed" when screening using the artificial culture condition. Sets of conditional anticancer compounds spanned phases of clinical development and included non-oncology drugs were assessed. […] We also traced conditional phenotypes for several chemotherapeutics to availability of HPLM-specific metabolites and confirmed others for compounds whose reported targets are encoded by nonessential genes. Our findings establish generalizable strategies for exploiting conditional lethality in HPLM to reveal therapeutic candidates and mechanisms of action in cancer cells.
Described herein are the results of each viability screens against three cell lines: NOMO1 (an acute myeloid leukemia cell line); P12-Ichikawa (a T-cell acute lymphoblastic leukemia); and SEM (a B-cell ALL). Each assay was screened using 3 different cell culture media: homemade human plasma-Like medium with 10% dialyzed fetal bovine serum (HPLM+ds); RPMI1640 with 10% untreated FBS and 5mM glucose (RPMI+s); and RPMI1640 with 10% dialyzed fetal bovine serum and 5 mM glucose (RPMI+ds).
PROTOCOL TABLE (as described by Inglese J, Shamu CE and Guy RK. 2007)
SEQUENCE No. (e.g., 1, 2, 3, etc.); […] (e.g., Cells, Incubation, Reagent, etc.); VALUE and DESCRIPTION.
1; Cells; 5 uL; white, solid bottom 1536-well Greiner assay plate.
2; Compounds; 23 nL; Kalypsis pin tool (Wako USA) equipped with a 1536-well pin head to transfer to the assay plates.
3; Incubation; 48 hours; 37C incubation.
4; Reagent; 3 uL; CellTiter Glo (Promega).
5; Incubation; 5 min, room temperature
6; Detection; Luminescence, Viewlux PerkinElmer.
NOTES (numbers refer to Sequence numbers above)
1. Briefly, 5 ul of cell reagent was dispensed using a Multidrop Combi Dispenser. The NOMO1 and SEM cells were plated at 500 cells/well and the P12-Ichikawa line at 1000 cells/well.
2. After seeding the cells, 23 nL of MIPE 4.1 library compounds (in DMSO) were added to each plate using a Kalypsys 1536 Pintool dispenser. Bortezomib at final concentration of […] and DMSO were added to each plate as positive and negative controls respectively. For each screen, MIPE 4.1 compounds were added over an eleven-point concentration range […] in 3-fold dilutions.
3. Each plate was covered with a stainless steel gasketed lid to prevent evaporation and incubated for 48 hour at 37C, 95% relative humidity, and 5% CO2.
4-5. Three microliter CellTilter-GloTM luminescent substrate mix (Promega) reagent was added to the assay plate and incubated at room temperature for 5 min.
6. The luminescence signal was measured using a ViewLux (PerkinElmer) multiplate reader with a 2 second exposure time per plate. Data for each compound were normalized as percent viability such that measurements for DMSO and the empty well controls in each plate were defined as 100% and 0%, respectively.
In the case of `COc1cc(C(=O)N2CC[C@@H](O)[C@@H](N)C2)cc2nc(-c3cc4ccccc4n3CC3CC3)n(C)c12`, the Potency is reported as 933 nM (active). In the case of `O=C(Oc1ccc([N+](=O)[O-])cc1)N1CCC(C(O)(c2ccc3c(c2)OCO3)c2ccc3c(c2)OCO3)CC1`, the Potency is reported as “inactive”. For `Cc1cccc(C)c1NC(=O)CN1CCCC1=O`, the Potency was “inactive”. In the case of `C=C[C@@H]1CN2CCC1C[C@H]2[C@H](O)c1ccnc2ccccc12` (stereo not given in full), the Potency is reported as “inactive”. In the case of `CN[C@@H]1Cc2cccc3[nH]c(=O)n(c23)C1`, the Potency is reported as “inactive”. With `C=CCON=C(C[C@H]1O[C@@H]2O[C@]3(C)CC[C@@H]4[C@H](C)CC[C@@H]([C@H]1C)[C@@]24OO3)[C@H]1O[C@@H]2O[C@]3(C)CC[C@H]4[C@H](C)CC[C@@H]([C@@H]1C)[C@@]24OO3` the Potency was 833 nM (active). In the case of `Cc1c(N)nc([C@H](CC(N)=O)NC[C@@H](N)C(N)=O)nc1C(=O)N[C@H](C(=O)N[C@@H](C)[C@H](O)[C@@H](C)C(=O)N[C@@H](C(=O)NCCc1nc(-c2nc(C(=O)NCCC[S+](C)C)cs2)cs1)[C@@H](C)O)C(O[C@H]1O[C@H](CO)[C@H](O)[C@@H](O)[C@@H]1O[C@H]1O[C@H](CO)[C@@H](O)[C@H](OC(N)=O)[C@H]1O)c1cnc[nH]1` (stereo not given in full), the Potency is reported as 1180 nM (active). For `C[C@]12CCC(=O)C(O)=C1CC[C@@H]1[C@H]3CCC(=O)[C@@]3(C)CC[C@@H]12`, the Potency was “inactive”. In the case of `CC(=O)N(C)c1cccc(-c2ccnc3c(C(=O)c4cccs4)cnn23)c1`, the Potency is reported as “inactive”. For `CCOC(=O)c1cncn1[C@H](C)c1ccccc1`, the Potency was “inactive”. In the case of `O=C(Nc1ccncc1)C(=O)c1cn(Cc2ccc(Cl)cc2)c2ccccc12`, the Potency is reported as 132 nM (active). With `CC=C(C)C(=O)O[C@H]1C(C)=C2[C@@H]3OC(=O)[C@@](C)(O)[C@@]3(O)[C@@H](OC(=O)CCC)C[C@](C)(OC(C)=O)[C@@H]2[C@@H]1OC(=O)CCCCCCC` the Potency was 93.5 nM (active). For `CN1CCN(c2ccc([N+](=O)[O-])c3no[n+]([O-])c23)CC1`, the Potency was “inactive”. For `C[C@]12CCC(=O)C=C1CC[C@@H]1[C@H]3CC[C@](C)(O)[C@@]3(C)CC[C@@H]12`, the Potency was “inactive”. For `CC(=Cc1csc(C)n1)[C@@H]1C[C@H]2O[C@]2(C)CCC[C@H](C)[C@@H](O)[C@@H](C)C(=O)C(C)(C)[C@@H](O)CC(=O)O1`, the Potency was “inactive”. For `CN1CCN(C(=O)O[C@H]2c3nccnc3C(=O)N2c2ccc(Cl)cn2)CC1`, the Potency was “inactive”. In the case of `CN1C(=O)CCS(=O)(=O)C1c1ccc(Cl)cc1` (stereo not given), the Potency is reported as “inactive”. In the case of `Cc1ccccc1-n1c(Cn2ncc3c(N)ncnc32)nc2cccc(C)c2c1=O`, the Potency is reported as 372 nM (active). In the case of `Cc1cc(SCc2sc(-c3ccc(C(F)(F)F)c(F)c3)nc2C)ccc1OCC(=O)O`, the Potency is reported as “inactive”. For `COc1cc2cc(c1Cl)N(C)C(=O)C[C@H](OC(=O)C(C)C)[C@]1(C)O[C@H]1[C@H](C)[C@@H]1C[C@@](O)(NC(=O)O1)[C@H](OC)C=CC=C(C)C2`, the Potency was “inactive”. For `CCCCCC[C@H]1C(=O)O[C@H](C)[C@H](NC(=O)c2cccc(NC=O)c2O)C(=O)O[C@@H](C)[C@@H]1OC(=O)CC(C)C`, the Potency was “inactive”. For `Cc1[nH]nc2ccc(-c3cncc(OC[C@@H](N)Cc4c[nH]c5ccccc45)c3)cc12`, the Potency was 1180 nM (active). For `NCC1(CC(=O)O)CCCCC1`, the Potency was “inactive”. With `O=C(O)c1nn(Cc2ccc(Cl)cc2Cl)c2ccccc12` the Potency was “inactive”. With `CN1C(=O)COc2c(C(=O)NC3CN4CCC3CC4)cc(Cl)cc21` (stereo not given) the Potency was “inactive”. In the case of `CC(=CCCC1=CCC(C2=CC(=O)OC2O)OC1O)CCC1=C(C)CCCC1(C)C` (stereo not given), the Potency is reported as “inactive”. With `CC(N[C@H]1C[C@H]1c1ccccc1)c1ccc2c(c1)OCCO2` (stereo not given in full) the Potency was “inactive”. For `COC1=C[C@@H]2[C@@H]3Cc4ccc(OC)c(O)c4[C@]2(CCN3C)CC1=O`, the Potency was “inactive”. In the case of `CCCC[N+]1(C)[C@H]2CC(OC(=O)[C@H](CO)c3ccccc3)C[C@H]1[C@H]1O[C@H]12` (stereo not given in full), the Potency is reported as 18700 nM (active). For `COC(=O)[C@@H](N)CCCN=C(N)N[N+](=O)[O-]`, the Potency was “inactive”. In the case of `COC1=CC(C)=C[C@@H](C)[C@@H](O)[C@@H](C)CC(C)=CC=C[C@H](OC)[C@H]([C@@H](C)[C@@H](O)[C@H](C)[C@@]2(O)C[C@@H](O)[C@H](C)[C@@H](C(C)C)O2)OC1=O`, the Potency is reported as 105 nM (active). With `C[C@H]1CCCC=CC2C[C@H](O)C[C@@H]2[C@H](O)C=CC(=O)O1` (stereo not given in full) the Potency was “inactive”. For `CNC(=O)c1ccc(N2C(=S)N(c3ccc(C#N)c(C(F)(F)F)c3)C(=O)C23CCC3)cc1F`, the Potency was “inactive”. With `COC[C@H]1OC(=O)c2coc3c2[C@@]1(C)C1=C(C3=O)[C@@H]2CC[C@H](O)[C@@]2(C)C[C@@H]1OC(C)=O` the Potency was “inactive”. For `C[C@](O)(COc1ccc(C#N)cc1)C(=O)Nc1ccc(C#N)c(C(F)(F)F)c1`, the Potency was “inactive”. In the case of `COc1cc(OC)c(OC)cc1C=O`, the Potency is reported as “inactive”. In the case of `C[C@@H]1[C@H](O)[C@@H](C)C=CC=CCCC=CC=CC=CC=C[C@H](O[C@H]2O[C@@H](C)[C@H](O)[C@@H](N)[C@@H]2O)CC2O[C@](O)(C[C@@H](O)[C@H](O)CC[C@@H](O)C[C@@H](O)C[C@@H](O)CC(=O)O[C@H]1C)C[C@H](O)[C@H]2C(=O)O`, the Potency is reported as “inactive”. For `NC1=NC(=O)N2CC12` (stereo not given), the Potency was 5900 nM (active). In the case of `COc1ccc2c(c1OC)CN1CCc3cc4c(cc3C1C2)OCO4` (stereo not given), the Potency is reported as 1480 nM (active). With `COc1ccc(CC2NCCc3cc(OC)c(OC)cc32)cc1OC` (stereo not given) the Potency was “inactive”.
